Laboratory results: PubChem BioAssay AID434958 (Southern Research Specialized Biocontainment Screening …, 2010)
Among all 1,200 compounds or so, about 400 (33%) were called active. How the calls were made is not given here. Only a sample is shown. Entries that show only a call come without a potency. Potency and affinity values are given separately.

test: mammalian cell cytotoxicity, dose response, cytotoxicity control (AID 434958); conditions: cytotoxicity counter-screen; series mostly up to 40 µM;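 further: cells exposed to compound for 72 hours before readout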

Compound	outcome
Cc1ccc(C)c(NC(=O)COC(=O)c2ccc(S(=O)(=O)N3CCCCC3)cc2)c1	inactive
O=c1[nH]c(C2CCN(S(=O)(=O)c3ccc(S(=O)(=O)NC4CC4)cc3)CC2)nc2c1nnn2Cc1ccc(F)cc1	inactive
COc1cccc(-c2nnn(CC(=O)Nc3cc(OC)c(NC(=O)c4ccco4)cc3OC)n2)c1	inactive
COCCCn1c(=O)/c(=C\c2ccccc2OC(C)C)s/c1=C(/C#N)C(=O)Nc1ccc(C(=O)O)cc1	inactive
O=C1c2ccccc2N2C(=O)c3ccccc3C2N1O (stereo not given)	inactive
CSc1ccccc1NC(=O)c1c(Br)cnn1C	inactive
C(=N\n1cnnc1)/c1ccc(-c2ccccc2)cc1	inactive
CCc1ccc(N2C(=O)c3sc4nnc(-c5ccccc5)c(=O)n4c3C2=O)cc1	inactive
Cn1c(/C=C/c2ccc(Cl)cc2)nc2ccccc2c1=O	inactive
CCOc1ccc2c(c1)c(C(C)=O)c(C)n2-c1ccccc1	inactive
CCOC(=O)c1sc(NC(=O)CN2CCN(c3ccc(OC)cc3)CC2)nc1C	inactive
O=c1cc(C(F)(F)F)c2sc(N3CCCCC3)nc2[nH]1	inactive
COc1ccc(NC(=O)CCC2CCCC2)cc1OC	inactive
CCN(CC)C(=O)COc1ccc(-c2nnc(Nc3ccc(OC)c(C(=O)NC)c3)c3ccccc23)cc1	inactive
CCCc1cc(C(=O)Nc2ccc(C(C)=O)cc2)no1	inactive
O=C1c2cccc3c(N4CCCCC4)ccc(c23)C(=O)N1c1ccccn1	inactive
COC(=O)c1ccc(-c2cc(C(=O)O)c3cc4c(cc3n2)OCCO4)cc1	inactive
C/C(=N\NC(=O)c1ccncc1)c1c(O)n(-c2ccccc2)c(=O)[nH]c1=O	inactive
C/C(=N\NC(=O)c1csc2ccccc12)c1ccc(O)cc1	inactive
C/C(=N/NC(=O)c1ccccn1)c1ccncc1	inactive
O=C(NN=C(Cc1ccccc1)Cc1ccccc1)c1ccccc1F	inactive
S=C(Nc1ccccc1Cl)N1CCCC(c2ccccc2)=N1	inactive
CCN(CC)c1ccc(C=N/C(C#N)=C(\N)C#N)cc1	inactive
COc1nc(-c2ccccc2)ccc1-c1noc(-c2cccnc2)n1	inactive
CCn1nc(C)c([N+](=O)[O-])c1C(=O)NNC(=O)c1ccccc1Cl	inactive

Compound	outcome
COc1cccc(-c2ccc(-c3noc(-c4ccccc4F)n3)c(OC)n2)c1	inactive
Cc1cc(Br)cc2c(C(=O)NCC3CCCO3)cc(-c3ccccc3)nc12 (stereo not given)	inactive
CCCn1c2ccccc2c2nnc(SCC(=O)OCC)nc21	inactive
CC(C)(C)c1cc(Cc2ccccc2)[nH]n1	inactive
COc1ccc([N+](=O)[O-])cc1NS(=O)(=O)c1ccc(Cl)c(C(=O)Nc2sc3c(c2C#N)CCCCC3)c1	inactive
CCCC(=O)Nc1nc(-c2ccccc2)ns1	inactive
Cc1ccc(C)c(S(=O)(=O)N2CCN(CC(=O)NC(C)c3ccccc3)CC2)c1 (stereo not given)	inactive
O=c1oc(-c2ccccc2F)nc2scc(-c3ccccc3)c12	inactive
Cc1ccc(C2=NN(C(=O)CN3C(=O)c4ccccc4S3(=O)=O)C(c3ccco3)C2)cc1 (stereo not given)	inactive
COCCOC(=O)c1c(C)oc2ccc(OCc3cc(C(=O)OC)oc3C)cc12	inactive
Cc1sc2nc(C(C)Nc3ccccc3N3CCOCC3)[nH]c(=O)c2c1C (stereo not given)	inactive
CCCc1cc(NC(=O)COC(=O)c2nccnc2N)n(-c2ccccc2)n1	inactive
CC(C)CCN1CC(O)=C(c2nc3ccccc3[nH]2)C1=N	inactive
O=C(Nc1nnc(-c2ccc3c(c2)OCCO3)o1)C1CCCCC1	inactive
O=C(Nc1nc(-c2ccc3c(c2)OCCO3)cs1)c1ccc(S(=O)(=O)N2CCCCC2)cc1	inactive
CCSc1nnc(NC(=O)CSc2nccn2-c2cccc(C)c2)s1	inactive
Cc1c(C(=O)NCCC2=CCCCC2)sc2ncnc(N3CCCCC3C)c12 (stereo not given)	inactive
Cc1cc(C)c(NC(=O)CC(C)(C)C)c(Cl)c1	inactive
COc1ccc(OC)c(NC(=O)CS(=O)(=O)c2ccccc2)c1	inactive
Cc1cc(C)c2oc(-c3ccc(Cl)c(NC(=O)c4ccc(C#N)cc4F)c3)nc2c1	inactive
Cc1ccc(OCC(=O)Nc2ccc(-c3nc4ncccc4o3)cc2)c(C)c1	inactive
CCc1ccc(NC(=S)Nc2ccc3cn[nH]c3c2)cc1	inactive
O=C(COC(=O)c1ccc(Cl)cc1[N+](=O)[O-])NNC(=O)c1cccs1	inactive
NC(=S)N/N=C/c1ccc([N+](=O)[O-])cc1	inactive
NNC(=S)NC1CC2CC1C1C=CCC21 (stereo not given)	inactive

Compound	outcome
CCc1nc2scc(-c3cccs3)c2c(=O)o1	inactive
Cc1c(-c2ccncc2)oc2ccc(Br)cc2c1=O	inactive
Cc1ccc2c(Cl)cc(Cl)c(OCc3c(C)noc3C)c2n1	inactive
O=C(N/N=C/c1ccc(OC(=O)c2ccc3c(c2)OCO3)cc1)c1cncc(Br)c1	inactive
Cc1ccc(/C=N\NC(=O)c2csnn2)cc1	inactive
Cc1cccc(C)c1NC(=O)C1CC2CCC1C2 (stereo not given)	inactive
COC(=O)c1c(NC(=O)c2ccc(C)cc2)csc1C	inactive
Cc1ccc(C)c(N2CCN(CC3CC=CCC3)CC2)c1 (stereo not given)	inactive
Cc1cc(Br)ccc1NC(=O)c1ccccc1-c1ccccc1	inactive
O=C(COC(=O)C1CC1)NCc1ccccc1Cl	inactive
Cc1ccc(C2=N/C(=C\c3cccc(F)c3)C(=O)O2)cc1	inactive
COC(=O)c1sc(-c2ccc(C(C)(C)C)cc2)cc1NC(=O)CCC(=O)O	inactive
O=C(COc1ccc(Cl)cc1)OCC(=O)N1CCCCCC1	inactive
Cc1ccc(C)c(-n2c(-c3ccco3)n[nH]c2=S)c1	inactive
O=C(NN1C(=O)c2cc(Br)ccc2NC1c1ccccc1Cl)c1ccncc1 (stereo not given)	inactive
CCOc1ccc(-c2nnc(-c3ccc(OC)cc3)o2)cc1	inactive
COc1ccc2cc(C3=CCCCC3)ncc2c1	inactive
COc1cccc(/C=C/c2[nH]c(=O)[nH]c(=O)c2[N+](=O)[O-])c1O	inactive
COc1ccc(-c2cc(C(N)=O)nc(N3CCCCCC3)n2)cc1	inactive
O=c1oc(-c2cccs2)nc2sc3c(c12)CCCC3	inactive
O=c1oc(-c2ccco2)nc2sc3c(c12)CCCCC3	inactive
COc1ccccc1C(=O)Nc1sc2c(c1C(=O)NCc1ccco1)CCCC2	inactive
O=C(Cn1cnc2sc3c(c2c1=O)CCCC3)NCC(=O)Nc1ccccc1F	inactive
CC(C(=O)Nc1sc2c(c1C(=O)NCc1ccco1)CCCC2)N1C(=O)c2ccccc2C1=O (stereo not given)	inactive
N#Cc1cc2c(nc1SCC(=O)Nc1sc3c(c1C#N)CCC3)CCCC2	inactive
